CHX counter = Cycloheximide Counterscreen for Small Molecule Inhibitors of Shiga Toxin; 300,000 compounds, 12% hits; AID 2314, 2010; max response, %; cell reporter, cycloheximide protein synthesis inhibition counterscreen; in the data active means max response mostly above about 13%, no sharp cut-off; inactive means mostly below about 14%; further: read at 38.3 µM for the half of the compounds with a filed dose
AMA1-RON2 inh = qHTS for Inhibitors of AMA1-RON; Towards Development of Antimalarial Drug Lead: Primary Screen | Potency, µM (titrated, usually from 58.2 µM), actives largely listed as inhibitors | AlphaScreen AMA1-biotinylated RON2 peptide binding | 360,000 compounds, 0.2% hits; further: nearly all actives have a fitted effect of over 45% in size
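AMA1 (3D7) with his tag at 25 nM final met compounds first, then biotinylated RON2 peptide at 25 nM; detection used donor plus acceptor beads, 10 µg/mL apiece, read by AlphaScreen after 30 min at room temperature.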
Pf growth 48h = Primary qHTS for delayed death inhibitors of the malarial parasite plastid, 48 hour incubation. P. falciparum luciferase growth in erythrocytes, 48 h. 310,000 compounds, 5.9% hits. Potency, µM (top dose mostly 28.7 µM), hits mostly inhibitors
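Parasite viability was followed by luminescence of a genomically integrated firefly luciferase. Cultures held 0.1% parasitemia at 2% hematocrit (final), incubated under 5% CO2 at 37 C.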
SARS PLpro yeast = qHTS of Yeast-based Assay for SARS-CoV PLP. S. cerevisiae expressing SARS-CoV PLpro, growth rescue. Potency, µM (titrated, usually from 32.9 µM), hits mostly activators. 330,000 compounds, 0.19% hits; calls by dose curve; further: nearly all actives have a fitted effect of over 55% in size
Pf growth 96h = Primary qHTS for delayed death inhibitors of the malarial parasite plastid, 96 hour incubation. P. falciparum luciferase reporter growth, 96 h. Potency, µM (doses to about 28.7 µM), actives largely listed as inhibitors. 320,000 compounds, 6.9% hits. AID 504834, 2011
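Luminescence readout: decreased luciferase signal marks inhibited growth of reporter-expressing P. falciparum in infected red cells (2% hematocrit, 0.05% parasitemia final), exposed to compound two generations (96 h, 37 C, 5% CO2).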
Shiga inhibitor = A qHTS for Small Molecule Inhibitors of Shiga Toxin; inhibition, % at 38.7 µM; Vero cells, Shiga toxin protein synthesis inhibition reporter; 290,000 compounds, 9.2% hits; AID 2315, 2010; in the data active means inhibition mostly above about 28%, no sharp cut-off; inactive means mostly below about 43%
A number is an active result; n = inactive; u = inconclusive; x = no result shown. This is a sample that favours compounds with a hit; in the whole collection about 19% have one here. Unless noted, the call rests on the fitted dose curve; in most records, active means well fitted curve in the direction sought with a large enough effect; inconclusive means small, poorly fitted or top-dose-only effect, or another doubt; inactive means no such curve, though single readings can be large; an effect the other way counts as inactive or inconclusive.

SMILES	CHX counter	AMA1-RON2 inh	Pf growth 48h	SARS PLpro yeast	Pf growth 96h	Shiga inhibitor
O=C(Oc1ccc(F)cc1C(=O)/C=C/c1cccs1)c1cccc([N+](=O)[O-])c1	n	u	u	n	u	49
Cc1cccc(OCCCN2CCOCC2)c1	n	n	n	n	n	n
COc1cccc2cc(C(=O)NCc3ccccn3)c(=O)oc12	23	n	n	n	u	n
CCOC(=O)[C@@H]1[C@H]2COc3cc(OC)ccc3[C@@H]2N2C(=O)N(c3ccc(C)cc3)C(=O)[C@@]12C	n	n	u	n	u	n
CCN1C[C@@H]2[C@@H]3C(=O)N(Cc4ccccc4)C(=O)[C@@H]3[C@](C)(C1=O)N2C(=O)c1ccc(Cl)c(Cl)c1	x	n	x	x	x	x
COc1ccc2c(=O)c(C(=O)NCCc3ccc(OC)c(OC)c3)c[nH]c2c1	n	n	10.4µM	n	u	n
CCC1OC(=O)C(C)[C@@H](O[C@H]2C[C@@](C)(OC)C(O)C(C)O2)C(C)[C@@H](O[C@@H]2OC(C)CC(N(C)C)C2O)[C@@](C)(O)CC(C)C(=O)[C@@H](C)C(O)[C@]1(C)O (stereo partly drawn)	x	x	n	x	u	x
S=c1[nH]cc(-c2ccccc2)[nH]1	39.3	n	n	n	u	34.4
COc1ccc(Nc2nc(C)cc(C)n2)cc1Cl	26.3	n	n	n	n	n
CC1(C(=O)NCc2ccccc2)CSCC(=O)N1Cc1cccc(C(F)(F)F)c1 (stereo not drawn)	x	n	x	x	x	x
O=C(C1=NNCC1c1ccccc1)C1OC1c1ccccc1 (stereo not drawn)	12	n	u	n	u	34
Cc1cc(NC(=O)CN2C(=O)/C(=C/c3ccc(C(C)C)cc3)SC2=S)no1	x	n	x	x	x	x
N#Cc1nc(NCC(F)F)nc(Nc2cc(F)cc(F)c2)n1	x	x	10µM	n	u	x
O=S1(=O)CCN2N=C(C3CC3)SC2=N1	n	n	n	n	n	n
CCN1/C(=C/c2ccc3cc(C)ccc3[n+]2CC)Sc2cc(C)c(C)cc21	n	n	2.08µM	n	n	n
COc1ccc(CC2(CO)CCN(Cc3ccncc3)CC2)cc1	n	n	n	n	u	n
COc1ccc(C(=O)Nc2cccc(/C=C(\CCC(=O)O)c3nc4ccccc4s3)c2)cc1	17	n	n	n	n	59
CCCN1CCN(CCCNC(=O)c2ccc3nc(N4CCCCC4)sc3c2)CC1	13.3	n	n	n	u	n
CCCn1c(=O)c(C(=O)Nc2ccccc2)c(O)c2ccccc21	n	n	n	n	n	n
CC(C)(C)C(=O)COC(=O)c1c2c(nc3ccccc13)CCC2	n	n	n	n	n	n
Cc1cc(=O)oc2cc(OC(=O)c3ccco3)ccc12	n	n	n	n	n	n
CCOC(=O)c1cccc(N2C(=O)c3ccccc3S2(=O)=O)c1	n	n	n	n	x	n
Cc1ccsc1/C=C/c1ccc2cccc(O)c2n1	66	n	x	n	n	72
Cc1ccsc1C(=O)Nc1ccc2c(c1)OCCO2	29	n	n	n	n	27
CN(C)S(=O)(=O)c1cccc(NC(=O)CSc2nc3c(cc2C#N)C(=O)CC(C)(C)C3)c1	n	n	9.3µM	n	u	n
SMILES	CHX counter	AMA1-RON2 inh	Pf growth 48h	SARS PLpro yeast	Pf growth 96h	Shiga inhibitor
CCOc1ccc(C(=O)N[C@H](C(=O)Nc2cccc(S(=O)(=O)N3CCOCC3)c2)C(C)C)cc1	x	n	u	n	u	x
CCOc1ccc(C2C(C(=O)c3ccc(C)o3)=C(O)C(=O)N2c2nc(C)c(C(=O)OC)s2)cc1 (stereo not drawn)	26.4	n	n	n	n	47.5
CCOc1ccc(-c2nnc(NC(=O)c3ccc(OCC(C)C)c(OC)c3)o2)cc1	25.5	n	n	n	u	n
Cc1cc(C)nc(Nc2n[nH]c(-c3ccccc3Br)n2)n1	48	n	n	n	x	110
CC(C)CCN1CCN(Cc2ccon2)CC1CCO (stereo not drawn)	n	n	n	n	n	n
O=C(Nc1nnc(C(F)(F)F)s1)C1COc2ccccc2O1 (stereo not drawn)	34	n	x	n	n	44
COc1ccc(C(C)=O)cc1CSc1nnc(-c2ccc(Cl)cc2)n1-c1ccccc1	n	n	u	n	9.28µM	n
O=C(N/N=C/c1ccc([N+](=O)[O-])cc1)c1ccc(NS(=O)(=O)c2cccs2)cc1	x	n	u	n	u	x
CC(C)C[C@H]1CN=C(N(C)C)N1CC1CCCC1	x	n	u	n	u	x
CCOC(=O)N1CCN(C(=O)Nc2cccc3ccccc23)CC1	n	n	n	n	u	n
Cc1cc(C)c(C(=O)COC(=O)C2CCN(c3ccc(C(F)(F)F)cn3)CC2)cc1C	x	n	u	n	n	x
CCOc1cc(/C=C2\SC(=N)N(c3nonc3N)C2=O)ccc1OCCN1CCOCC1	14	n	1.3µM	n	u	n
c1ccc(-c2csc(=Nc3cccnc3)n2CC2CCCO2)cc1 (stereo not drawn)	n	u	u	n	u	n
O=[n+]1cc(-c2ccccc2)n([O-])c2c1CCCCC2	16	n	n	n	15µM	n
O=C(CCc1c[nH]c2ccccc12)N1CCCC1	n	n	n	n	n	n
CC(C)(C)c1ccc2c(c1)N(CC(=O)N1CCCC1)C(=O)CO2	n	n	11.7µM	n	n	n
O=C1CC(c2ccccc2)C(C(=O)Nc2ccccc2F)N1 (stereo not drawn)	n	n	n	n	n	n
CCN(CC)CCN(C)C1CCC(c2ccccc2)CC1 (stereo not drawn)	n	n	n	n	u	n
COc1ccc(C(Nc2ccccn2)c2c(NC(=O)c3ccco3)sc(C)c2C)cc1 (stereo not drawn)	29	n	4.7µM	n	u	n
O=C(/C=C/c1cn(-c2ccccc2)nc1-c1cccs1)NCCN1CCOCC1	n	n	u	n	u	n
CC1CCN(S(=O)(=O)c2ccc(NC(=O)CN3CCCC(C)C3)cc2)CC1 (stereo not drawn)	n	n	x	n	12µM	n
C/C(=N/Nc1ccnc2cc(Cl)ccc12)c1ccc(N)cc1	x	u	0.83µM	n	0.47µM	x
CC1(C)Cc2c(C#N)c(SCC(=O)c3ccccc3)nc(N3CCOCC3)c2CS1	n	n	2.33µM	n	u	n
Nc1ccc2oc(-c3ccccn3)nc2c1	34	n	n	n	n	71
COC(=O)c1ccc(/C=C2\SC(=S)N(CCCC(=O)N3CCOCC3)C2=O)cc1	x	n	x	x	x	x
COc1ccc(NC(=S)N(CCN2CCOCC2)Cc2cc3cc4c(cc3[nH]c2=O)OCCO4)cc1	n	n	n	n	n	n
Cc1ccc(N2C(=O)CS/C2=N\C(=S)Nc2ccccc2)cc1	n	n	n	n	4.15µM	n
Cc1cc(C)n2nc(SCC(=O)N3CCCC(C)C3)nc2n1 (stereo not drawn)	x	n	x	n	x	x
Cc1ccc(C)c(OCc2ccc(C(=O)NN)o2)c1	n	n	u	n	n	n
c1ccc(OCCSc2ncnc3nc[nH]c23)cc1	x	n	x	x	x	x

High-throughput results from PubChem.
